Data from PubChem BioAssay (NCATS).
Results filed as inconclusive are left out. Where a call stands in place of a potency, no number is given. The source made the active and inactive calls. Calls follow the shape of the dose curve; as a rule, active = well fitted inhibition curve with a large enough effect; inconclusive = small, poorly fitted or top-dose-only effect; inactive = flat fitted curve, though single readings scatter.

Each molecule was assayed against Calcium and integrin-binding protein 1 (Homo sapiens) (UniProt Q99828) (assay: Primary qHTS for Identification of Calcium Integrin Binding Protein 1 (CIB1) Competitor (AID 1508620; also: top concentration of the series differs between compounds)). Settings: CIB1-GST / FITC-alphaIIb peptide fluorescence polarization; series mostly up to 114 µM.
Calcium and integrin-binding protein 1 (Homo sapiens), sequence (Q99828 whole entry, looked up): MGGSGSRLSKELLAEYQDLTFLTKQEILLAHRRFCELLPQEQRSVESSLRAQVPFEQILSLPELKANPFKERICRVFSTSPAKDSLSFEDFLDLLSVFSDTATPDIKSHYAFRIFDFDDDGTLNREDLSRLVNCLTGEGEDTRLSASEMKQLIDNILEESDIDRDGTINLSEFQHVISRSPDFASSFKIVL
In short: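 Fluorescence polarization competition: GST-tagged CIB1 (1 uM final) preincubated with compound 15 min at room temperature, then FITC-labelled alphaIIb peptide (100 nM final) added. After 15 min at room temperature, polarization read at Ex 480/Em 540.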
In the case of COc1ccc2c3c4n(c2c1)[C@@H](C=C(C)C)OOC(C)(C)C[C@@H]4N1C(=O)[C@@H]2CCCN2C(=O)[C@]1(O)[C@H]3OCC=C(C)C, the Potency is reported as “inactive”. CC1=CC2/C=C(\C)CCCC(O)/C=C/C(=O)OC23C(=O)NC(CC(C)C)C3C1C (stereo not given) was tested, and the Potency was “inactive”. COc1cc(O)c2c(c1)/C=C/C[C@@H](O)[C@@H](O)C(=O)CCC[C@H](C)OC2=O was tested, and the Potency was “inactive”. In the case of COc1cc(N2CCN(C)CC2)ccc1N, the Potency is reported as “inactive”. In the case of COCC(C(=O)OC1CC2CCC(C1)N2C)c1ccccc1 (stereo not given), the Potency is reported as “inactive”. With N#CC(O[C@@H]1O[C@H](CO)[C@@H](O)[C@H](O)[C@H]1O)c1ccccc1 (stereo not given in full) the Potency was “inactive”. With NC(=O)c1ncn2c1CN=C(c1ccccc1Br)c1cc(F)ccc1-2 the Potency was “inactive”. In the case of Cc1c(N2C(=O)[C@@H]3[C@H](O)CCN3C2=O)ccc(C#N)c1Cl, the Potency is reported as “inactive”. For CC(=O)O[C@@H]1[C@H]2CC[C@H]3[C@@](C)(O)[C@@H]4C[C@H](O)C(C)(C)[C@@]4(O)[C@H](O)C[C@@]13C[C@@]2(C)O, the Potency was “inactive”. In the case of CC(=O)N1N=C(c2ccc(N)cc2)c2cc3c(cc2C[C@H]1C)OCO3, the Potency is reported as “inactive”. With COC(=O)[C@]12CCCC(C)(C)C1CCc1cc(C(C)C)c(O)c(O)c12 (stereo not given in full) the Potency was “inactive”. With COc1ccc(CN(C(=O)[C@@H](N)Cc2c(C)cc(C(N)=O)cc2C)[C@@H](C)c2ncc(-c3ccccc3)[nH]2)cc1C(=O)O the Potency was “inactive”. With C=CC/C=C\C/C=C\CCCCCCCc1cc(O)cc(O)c1 the Potency was “inactive”. With CN1C2CCC1CC(OC(=O)N1Cc3ccccc3NC1=O)C2 (stereo not given) the Potency was “inactive”. COC(=O)CC1CC2(C(=O)c3c(O)cccc3C2(O)C(=O)OC)C(C)O1 (stereo not given) was tested, and the Potency was “inactive”. With c1cncc(OC[C@@H]2CCN2)c1 the Potency was “inactive”. Cc1c(Cl)c(OCC(=O)N2CCN(C)CC2)nc2sc(C(=O)NC3CC3)c(N)c12 was tested, and the Potency was “inactive”. With CN1CCc2cc3c(cc2C1C1OC(=O)c2c1ccc1c2OCO1)OCO3 (stereo not given) the Potency was “inactive”. With C#CCO[C@H]1CN2CCC1CC2 the Potency was “inactive”. In the case of COc1ccsc1CNCC[C@@]1(c2ccccn2)CCOC2(CCCC2)C1, the Potency is reported as “inactive”. C1=C(c2cnc[nH]2)c2ccsc2CC1 was tested, and the Potency was “inactive”. CC1=CC2(O)/C=C/C(C)(O)C(O)C(O)/C=C/C(=O)OC23C(=O)NC(CC(C)C)C3C1C (stereo not given) was tested, and the Potency was “inactive”. C/C=C1/CN2CC[C@]34C(=Nc5ccc(OC)cc53)C2C[C@@H]1C4(CO)C(=O)OC (stereo not given in full) was tested, and the Potency was “inactive”. With Cc1cccc(NC(=O)N[C@H]2CN(C)c3ccccc3C(c3ccccc3)=N2)c1 the Potency was “inactive”. In the case of CO[C@@H]1[C@H](O)[C@@H](O[C@@H]2C[C@H]3CC[C@@H]4C(CC[C@]5(C)[C@@H](C6=CC(=O)OC6)CC[C@]45O)[C@@]3(C)[C@H](O)C2)O[C@H](C)[C@@H]1O (stereo not given in full), the Potency is reported as “inactive”. For C[C@@H]1CCC/C=C/[C@H]2C[C@@H](O)C[C@@H]2[C@@H](O)/C=C/C(=O)O1, the Potency was “inactive”. With CCC(C)(O)C1(C(=O)O)COC(=O)C1 (stereo not given) the Potency was “inactive”. With CC1(C)C(=O)N(c2ccc(C#N)c(C(F)(F)F)c2)C(=O)N1CCCCO the Potency was “inactive”. In the case of O=C1N[C@@H](Cc2ccccc2)CN2CCCC[C@@H]12, the Potency is reported as “inactive”. With CN1C(=O)CN=C(c2ccccc2Cl)c2cc(Cl)ccc21 the Potency was “inactive”.
